Test results: PubChem BioAssay (Tox21)
Inconclusive results are not listed. Where a call stands in place of a potency, no number is given. The source made the active and inactive calls. Calls come from the whole dose curve; as a rule, active = well fitted inhibition curve with a large enough effect in the repeat runs; inconclusive = weak or mixed curves; inactive = no such curve, though single readings can be large or run the other way.

Target: Cytochrome P450 2C9 (Homo sapiens) (UniProt P11712)
Sequence (P11712 whole entry, looked up): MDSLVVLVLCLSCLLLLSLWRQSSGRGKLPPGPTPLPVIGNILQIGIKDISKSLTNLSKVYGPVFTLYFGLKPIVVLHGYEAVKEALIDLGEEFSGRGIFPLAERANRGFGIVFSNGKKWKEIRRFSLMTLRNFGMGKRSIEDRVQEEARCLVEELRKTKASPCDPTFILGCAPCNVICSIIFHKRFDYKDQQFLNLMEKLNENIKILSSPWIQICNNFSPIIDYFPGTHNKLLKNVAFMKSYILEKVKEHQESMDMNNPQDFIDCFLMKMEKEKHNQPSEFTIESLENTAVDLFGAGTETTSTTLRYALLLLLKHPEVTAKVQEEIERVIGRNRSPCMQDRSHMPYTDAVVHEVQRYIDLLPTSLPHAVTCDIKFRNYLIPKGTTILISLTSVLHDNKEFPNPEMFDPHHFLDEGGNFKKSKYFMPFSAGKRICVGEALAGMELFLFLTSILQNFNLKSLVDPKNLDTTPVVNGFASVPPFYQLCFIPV
Assay: Cytochrome P450 Family 2 Subfamily C Member 9 (CYP2C9) small molecule antagonists: luciferase reporter qHTS assay (AID 1671198); note: nearly all actives have a fitted effect of over 50% in size
Conditions: P450-Glo CYP2C9 enzyme assay, luciferin luminescence; series mostly up to 115 µM
Description: U.S. Tox21 Program National Center for Advancing Translational Sciences [NCATS] U.S. Environmental Protection Agency [EPA] National Institutes of Environmental Health Sciences [NIEHS] National Toxicology Program [NTP] U.S. Food and Drug Administration [FDA] Tox21 Assay Overview: Cytochrome P450 (CYP) enzymes are membrane-bound hemeproteins that play a key role in metabolism of drugs and xenobiotics. Evaluation of the effect of chemicals on CYP isozymes is useful to minimize the adverse drug reactions and toxicities in drug development process. Tox21 chemicals were tested for their effect on CYP enzyme activities by using P450-Glo (TM) screening systems (Promega Corporation, Madison, WI). These systems provide a luminescent method containing proluciferin substrates and are converted to luciferin products by CYP isozymes. The luciferin products formed are detected with a luciferin detection reagent, and the amount of light produced is proportional to CYP activity. P450-Glo (TM) CYP2C9 screening system (Catalog. No. V9790) was used to detect the compounds that interfere in CYP2C9 activity.
Tox21 Assay Protocol Summary: Two ul of enzyme-substrate mix was dispensed into medium binding white/solid 1536-well plates (Greiner Bio-One North America Inc., Monroe, NC) using a BioRaptr Flying Reagent Dispenser (FRD, Beckman Coulter, Brea, CA). […] The assay plates were incubated at room temperature for 10 min. Then 2 ul of NADPH regeneration solution was added to each well of the assay plates using an FRD and incubated at 37C for 1 h. The reaction was stopped by adding 4 ul of detection reagent using an FRD and after 20 min incubation at room temperature the luminescence signal was measured using a ViewLux plate reader (Perkin Elmer, Shelton, CT). Data were expressed as relative luminescence units.
Potency is the fitted concentration of half-maximal effect.

Row | Structure (SMILES) | Potency
1 | O=[N+]([O-])c1ccc2ncccc2c1 | inactive
2 | C=CC(=O)NC(C)C | inactive
3 | O=c1[nH][nH]c(=O)c2cc([N+](=O)[O-])ccc12 | inactive
4 | Cc1ccc2c(c1)CCCN2 | 39.9 µM (active)
5 | CCCCCCC(O)CCCCCCCCCCC(=O)OC (stereo not given) | 35.6 µM (active)
6 | CCOc1ncc(F)c(=O)[nH]1 | inactive
7 | Cc1ccc(N(CCO)CCO)cc1 | 39.9 µM (active)
8 | CC(CCc1ccc(O)cc1)NCCc1ccc(O)c(O)c1 (stereo not given) | inactive
9 | CC(C)c1ccc(C#N)cc1 | inactive
10 | C=Cc1ccc(OC(C)=O)cc1 | inactive
11 | CC(=O)OCC1=C(C(=O)O)N2C(=O)[C@@H](NC(=O)CSc3ccncc3)[C@H]2SC1 | 13.8 µM (active)
12 | Nc1c(Cl)cc(Cl)cc1[N+](=O)[O-] | inactive
13 | O=c1[nH]c2cc(C(F)(F)F)c(N3CCOCC3)cc2n(CP(=O)(O)O)c1=O | inactive
14 | CC(CO)(CO)C(=O)O | inactive
15 | CSSc1ccoc1C | inactive
16 | CCCc1nc2c(C)cc(-c3nc4ccccc4n3C)cc2n1Cc1ccc(-c2ccccc2C(=O)O)cc1 | 7.76 µM (active)
17 | CC(C)(O)CCc1ccccc1 | inactive
18 | Cc1ccccc1S(N)(=O)=O | inactive
19 | CN1CCCN(C(c2ccccc2)c2ccc(Cl)cc2)CC1 (stereo not given) | inactive
20 | ClC1=C(Cl)C1(Cl)Cl | inactive

Row | Structure (SMILES) | Potency
21 | Cc1ccc(N(CC2=NCCN2)c2cccc(O)c2)cc1 | inactive
22 | CC(=O)OCCC1CCCCC1 | inactive
23 | Cc1cc(CCCOc2c(C)cc(-c3noc(C(F)(F)F)n3)cc2C)on1 | 8.71 µM (active)
24 | COc1ccc(-c2cc(=S)ss2)cc1 | 12.3 µM (active)
25 | FC(F)(F)C(F)(F)C(F)(F)C(F)(F)CCI | inactive
26 | CC1CCCC(=O)C1=O (stereo not given) | inactive
27 | CCN(CC)c1ccc(C(=C2C=CC(=[N+](CC)CC)C=C2)c2ccc(S(=O)(=O)O)cc2S(=O)(=O)[O-])cc1 | 14.2 µM (active)
28 | Cc1ccc2nc(N)[nH]c(=O)c2c1Sc1ccncc1 | 5.49 µM (active)
29 | CSCC[C@H](NC(=O)[C@H](Cc1c[nH]c2ccccc12)NC(=O)CCNC(=O)OC(C)(C)C)C(=O)N[C@@H](CC(=O)O)C(=O)N[C@@H](Cc1ccccc1)C(N)=O | inactive
30 | O=C(Oc1ccccc1)c1ccc2ccccc2c1O | 12.6 µM (active)
31 | O=C(c1ccccc1)c1ccc(O)cc1 | inactive
32 | O=C(O)CCC(=O)c1ccc(-c2ccccc2)cc1 | inactive
33 | CC(C)C1CCC(C(=O)N[C@H](Cc2ccccc2)C(=O)O)CC1 (stereo not given in full) | 11 µM (active)
34 | O[C@@H](CNC[C@H](O)[C@H]1CCc2cc(F)ccc2O1)[C@@H]1CCc2cc(F)ccc2O1 | inactive
35 | N[C@@H](Cc1cc(I)c(O)c(I)c1)C(=O)O | 38.9 µM (active)
36 | CC/C=C\C/C=C\C/C=C\CCCCCCCC(=O)OCC | 40.9 µM (active)
37 | COc1cc(NCc2ccc3nc(N)nc(N)c3c2C)cc(OC)c1OC | 15.5 µM (active)
38 | CCCCCCCC(=O)OCCCCCC | inactive
39 | C[C@@H]1[C@H](O)[C@@H](C)/C=C/C=C\C=C\C=C\C=C\C=C\C=C\[C@H](O[C@@H]2O[C@H](C)[C@@H](O)[C@H](N)[C@@H]2O)C[C@@H]2O[C@](O)(C[C@@H](O)C[C@@H](O)[C@H](O)CC[C@@H](O)C[C@@H](O)CC(=O)O[C@H]1C)C[C@H](O)[C@H]2C(=O)O (stereo in doubt) | inactive
40 | CNS(=O)(=O)c1cc(C(=O)N2CCC(CCN3C4CCC3CC(n3c(C)nc5ccccc53)C4)(c3cccc(F)c3)CC2)c(Cl)cc1F (stereo not given) | 17.8 µM (active)
